Our source for the outcome and AC50 values is PubChem BioAssay (EPA / NIEHS).

Calls of active or inactive are those of the source. The calls were made as follows: active = hit-call score of the fitted dose curve at least 0.9, where 1 is the maximum; inactive = score below 0.9.

For orientation: AC50 means the concentration giving half of the maximal activity seen.

Settings in all cases: mRNA level, 48 h; actives raise or lower the signal
Read-out in assay [1]: matrix metalloproteinase-10 (MMP10), MMP10 (gene 4319)
The assay can be described thus: LTEA_HepaRG_MMP10: Life Technologies and Expression Analysis (LTEA) Assay for matrix metalloproteinase-10 (MMP10) using HepaRG (AID 2283517). An outline of the steps:
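In differentiated HepaRG cultures kept in 0.5% DMSO, test chemicals act for 48 h over an eight-point range with a top dose of 100 uM. Expression is then quantified by TaqMan RT-PCR against ACTB, GAPDH and POLR2A.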

Read-out in another assay: MYC, MYC (gene 4609)
The assay can be described thus: LTEA_HepaRG_MYC: Life Technologies and Expression Analysis (LTEA) Assay for MYC using HepaRG (AID 2283518). The procedure, abridged:
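Expression changes were scored by TaqMan qRT-PCR with ACTB, GAPDH and POLR2A normalization. Cultures in serum-free induction medium received duplicate 8-point concentration series, highest 100 uM, for 48 h; DMSO (0.5%) served as baseline.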

Read-out in assay [2]: matrix metalloproteinase-3 (MMP3), MMP3 (gene 4314)
The assay can be described thus: LTEA_HepaRG_MMP3: Life Technologies and Expression Analysis (LTEA) Assay for matrix metalloproteinase-3 (MMP3) using HepaRG (AID 2283519). The procedure, abridged:
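Human liver HepaRG cultures received chemicals (top concentration 100 uM, 0.5% DMSO) for 48 h in duplicate. MMP3 mRNA induction or loss was then assessed via TaqMan qRT-PCR with housekeeping-gene normalisation.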

Read-out in assay [3]: Paternally Expressed 10 (PEG10), PEG10 (gene 23089)
Description: LTEA_HepaRG_PEG10: Life Technologies and Expression Analysis (LTEA) Assay for Paternally Expressed 10 (PEG10) using HepaRG (AID 2283520).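 As to AC50: differentiated HepaRG human liver cells in serum-free induction medium with 0.5% DMSO; PEG10 transcript by qRT-PCR normalised to ACTB GAPDH and POLR2A.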 An outline of the steps:
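qRT-PCR read-out: PEG10 mRNA normalised to three housekeeping genes, fitted bidirectionally against 0.5% DMSO vehicle. HepaRG cells received test chemicals for 48 h in serum-free induction medium, 8 points, top 100 uM, half-log steps.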

Read-out in assay [4]: Nuclear factor NF-kappa-B p105 subunit (Homo sapiens) (UniProt P19838)
Description: LTEA_HepaRG_NFKB1: Life Technologies and Expression Analysis (LTEA) Assay for Nuclear Factor Kappa B Subunit 1 (NFKB1) using HepaRG (AID 2283521).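 As to outcome: differentiated human HepaRG liver cells in serum-free induction medium; TaqMan qRT-PCR transcript normalised to ACTB GAPDH and POLR2A housekeeping genes.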 An outline of the steps: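 HepaRG, 48 h exposure; 8-pt half-log series from 100 uM in 0.5% DMSO; duplicates. Readout: NFKB1 mRNA by qRT-PCR (Fluidigm arrays), housekeeping-normalized. Gain/loss fit vs DMSO baseline.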

Read-out in assay [5]: Protein phosphatase 2A (PPP2R4), PTPA (gene 5524)
The assay can be described thus: LTEA_HepaRG_PPP2R4: Life Technologies and Expression Analysis (LTEA) Assay for Protein phosphatase 2A (PPP2R4) using HepaRG (AID 2283522). The procedure, abridged: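 HepaRG, 48 h exposure, 8-pt half-log series from 100 uM, 0.5% DMSO vehicle, duplicates. Readout: PPP2R4 mRNA, Fluidigm qRT-PCR, housekeeping-normalized. Bidirectional curve fit vs DMSO baseline.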

Read-out in assay [6]: Phosphatase and tensin (PTEN), PTEN (gene 5728)
Description: LTEA_HepaRG_PTEN: Life Technologies and Expression Analysis (LTEA) Assay for Phosphatase and tensin (PTEN) using HepaRG (AID 2283523). An outline of the steps: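 Expression of PTEN is quantified in the human liver line HepaRG following two days of dosing (top concentration 100 uM, half-log dilutions, 0.5% DMSO). Values derive from bidirectional curve fitting relative to DMSO controls.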

Read-out in assay [7]: solute carrier (SLC22A1), SLC22A1 (gene 6580)
Description: LTEA_HepaRG_SLC22A1: Life Technologies and Expression Analysis (LTEA) Assay for solute carrier (SLC22A1) using HepaRG (AID 2283524).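 As to AC50: differentiated human HepaRG liver cells in serum-free induction medium; TaqMan qRT-PCR normalized to ACTB GAPDH and POLR2A housekeeping genes.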 An outline of the steps: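 Transcript induction or suppression of SLC22A1 in human HepaRG cultures is scored after 48 h chemical treatment, with DMSO (0.5%) as baseline for bidirectional fitting. Concentrations span eight half-log points topping at 100 uM.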

Read-out in assay [8]: Pyruvate Dehydrogenase Kinase 4 (PDK4), PDK4 (gene 5166)
The assay can be described thus: LTEA_HepaRG_PDK4: Life Technologies and Expression Analysis (LTEA) Assay for Pyruvate Dehydrogenase Kinase 4 (PDK4) using HepaRG (AID 2283525). The procedure, abridged:
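Eight-point, half-log concentration series (max 100 uM, 0.5% DMSO) applied to differentiated HepaRG cells for 48 h in duplicate. Endpoint: PDK4 mRNA induction or repression by qRT-PCR against DMSO baseline.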

Read-out in assay [9]: NAD(P)H dehydrogenase [quinone] 1 (NQO1), NQO1 (gene 1728)
The assay can be described thus: LTEA_HepaRG_NQO1: Life Technologies and Expression Analysis (LTEA) Assay for NAD(P)H dehydrogenase [quinone] 1 (NQO1) using HepaRG (AID 2283526). An outline of the steps: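 qRT-PCR read-out (Fluidigm TaqMan), normalized to three housekeeping genes, after 48 h chemical exposure of HepaRG cells. Concentrations: eight points, top 100 uM, half-log steps, 0.5% DMSO vehicle. Gain or loss of signal fitted relative to DMSO.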

Read-out in assay [10]: Nuclear factor erythroid 2-related factor 2 (Homo sapiens) (UniProt Q16236)
The assay can be described thus: LTEA_HepaRG_NFE2L2: Life Technologies and Expression Analysis (LTEA) Assay for Nuclear factor erythroid 2-related factor 2 (NFE2L2) Transcription Factor using HepaRG (AID 2283527).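 As to outcome: TaqMan qRT-PCR transcript level normalised to ACTB GAPDH and POLR2A housekeeping genes.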 An outline of the steps:
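Human liver HepaRG line treated in duplicate for 48 h with an eight-point series topping at 100 uM. Gene expression of NFE2L2 by qRT-PCR, bidirectionally fitted against the vehicle control.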

Read-out in assay [11]: succinate dehydrogenase complex iron sulfur subunit B (SDHB), SDHB (gene 6390)
Description: LTEA_HepaRG_SDHB: Life Technologies and Expression Analysis (LTEA) Assay for succinate dehydrogenase complex iron sulfur subunit B (SDHB) using HepaRG (AID 2283528). The procedure, abridged: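 Readout is SDHB transcript level by qRT-PCR, normalised to three housekeeping genes and fitted bidirectionally against 0.5% DMSO vehicle. Human HepaRG cells were treated for 48 h at up to 100 uM.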

Read-out in assay [12]: Signal transducer and activator of transcription 3 (Homo sapiens) (UniProt P40763)
Description: LTEA_HepaRG_STAT3: Life Technologies and Expression Analysis (LTEA) Assay for Signal transducer and activator of transcription (STAT3) using HepaRG (AID 2283529). The procedure, abridged: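 In this transcriptional endpoint, HepaRG cultures receive test chemicals at up to 100 uM for 48 h, tested in duplicate. STAT3 mRNA is normalized to ACTB, GAPDH and POLR2A.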

Read-out in assay [13]: solute carrier (SLCO1B1), SLCO1B1 (gene 10599)
Description: LTEA_HepaRG_SLCO1B1: Life Technologies and Expression Analysis (LTEA) Assay for solute carrier (SLCO1B1) using HepaRG (AID 2283530). The procedure, abridged:
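Human HepaRG cultures treated for 48 h with an eight-concentration half-log series topping at 100 uM; SLCO1B1 measured by qRT-PCR and fitted bidirectionally relative to DMSO.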

Read-out in assay [14]: sulfotransferase 2A1 (SULT2A1), SULT2A1 (gene 6822)
The assay can be described thus: LTEA_HepaRG_SULT2A1: Life Technologies and Expression Analysis (LTEA) Assay for sulfotransferase 2A1 (SULT2A1) using HepaRG (AID 2283531). An outline of the steps:
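Gene-expression endpoint in a human liver cell line: SULT2A1 mRNA change after 48 h chemical treatment, curves fitted in both directions relative to 0.5% DMSO vehicle. Concentrations spanned eight half-log steps from 100 uM.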

Read-out in assay [15]: Transforming Growth Factor (TGFA), TGFA (gene 7039)
Description: LTEA_HepaRG_TGFA: Life Technologies and Expression Analysis (LTEA) Assay for Transforming Growth Factor (TGFA) using HepaRG (AID 2283532). An outline of the steps:
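Gene expression of TGFA was quantified by qRT-PCR after human HepaRG cells were treated for 48 h with test chemicals (eight concentrations, highest 100 uM, 0.5% DMSO). Activity in either direction was fitted relative to DMSO.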

Read-out in assay [16]: Transforming Growth Factor (TGFB1), TGFB1 (gene 7040)
The assay can be described thus: LTEA_HepaRG_TGFB1: Life Technologies and Expression Analysis (LTEA) Assay for Transforming Growth Factor (TGFB1) Transporter using HepaRG (AID 2283533). The procedure, abridged: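 Eight-point concentration-response (max 100 uM, half-log) in HepaRG under serum-free induction conditions, 48 h. TGFB1 mRNA by qRT-PCR, housekeeping-normalized.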

Read-out in a further assay: TIMP1, TIMP1 (gene 7076)
Description: LTEA_HepaRG_TIMP1: Life Technologies and Expression Analysis (LTEA) Assay for TIMP1 using HepaRG (AID 2283534).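 Also: TaqMan qRT-PCR signal normalized to ACTB GAPDH and POLR2A housekeeping genes.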 The procedure, abridged: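 TIMP1 induction or repression in HepaRG cells after 48 h chemical exposure (eight concentrations, highest 100 uM), assessed by normalized qRT-PCR with bidirectional fitting to DMSO controls.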

Read-out in assay [17]: Tumor necrosis factor receptor 1 (TNFRSF1A), TNFRSF1A (gene 7132)
Description: LTEA_HepaRG_TNFRSF1A: Life Technologies and Expression Analysis (LTEA) Assay for Tumor necrosis factor receptor 1 (TNFRSF1A) using HepaRG (AID 2283535). The procedure, abridged:
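Assay uses 48 h chemical treatment of differentiated HepaRG monolayers, tested in duplicate at eight concentrations from 100 uM downward in 0.5% DMSO. mRNA is normalized to ACTB, GAPDH and POLR2A, with induction or suppression fitted relative to vehicle.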

Read-out in assay [18]: Thyroid Hormone Responsive (THRSP), THRSP (gene 7069)
Description: LTEA_HepaRG_THRSP: Life Technologies and Expression Analysis (LTEA) Assay for Thyroid Hormone Responsive (THRSP) using HepaRG (AID 2283536). The procedure, abridged:
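Cell model: human HepaRG, approx. 100,000 cells/well, 0.5% DMSO vehicle. Exposure lasts 48 h; phenobarbital 1 mM serves as induction positive control. Gene expression is measured by qRT-PCR against three endogenous control genes.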

Nuclear factor erythroid 2-related factor 2 (Homo sapiens), sequence (Q16236 whole entry, looked up): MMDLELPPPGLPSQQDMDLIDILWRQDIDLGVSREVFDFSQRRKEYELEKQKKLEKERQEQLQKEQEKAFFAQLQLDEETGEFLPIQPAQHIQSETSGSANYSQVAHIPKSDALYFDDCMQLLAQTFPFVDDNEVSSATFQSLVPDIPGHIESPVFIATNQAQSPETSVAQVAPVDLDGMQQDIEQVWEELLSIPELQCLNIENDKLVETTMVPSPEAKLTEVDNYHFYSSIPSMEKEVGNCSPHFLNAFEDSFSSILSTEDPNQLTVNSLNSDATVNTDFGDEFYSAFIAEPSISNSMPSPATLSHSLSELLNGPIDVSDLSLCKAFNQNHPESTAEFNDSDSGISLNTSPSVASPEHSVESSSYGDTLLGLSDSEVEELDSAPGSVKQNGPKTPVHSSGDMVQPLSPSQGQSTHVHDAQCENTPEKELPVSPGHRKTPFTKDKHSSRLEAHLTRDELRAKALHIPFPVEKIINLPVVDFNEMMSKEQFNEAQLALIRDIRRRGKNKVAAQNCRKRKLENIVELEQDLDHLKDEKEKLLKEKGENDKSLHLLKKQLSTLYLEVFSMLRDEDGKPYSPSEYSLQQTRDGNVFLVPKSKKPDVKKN
Signal transducer and activator of transcription 3 (Homo sapiens), sequence (P40763 whole entry, looked up): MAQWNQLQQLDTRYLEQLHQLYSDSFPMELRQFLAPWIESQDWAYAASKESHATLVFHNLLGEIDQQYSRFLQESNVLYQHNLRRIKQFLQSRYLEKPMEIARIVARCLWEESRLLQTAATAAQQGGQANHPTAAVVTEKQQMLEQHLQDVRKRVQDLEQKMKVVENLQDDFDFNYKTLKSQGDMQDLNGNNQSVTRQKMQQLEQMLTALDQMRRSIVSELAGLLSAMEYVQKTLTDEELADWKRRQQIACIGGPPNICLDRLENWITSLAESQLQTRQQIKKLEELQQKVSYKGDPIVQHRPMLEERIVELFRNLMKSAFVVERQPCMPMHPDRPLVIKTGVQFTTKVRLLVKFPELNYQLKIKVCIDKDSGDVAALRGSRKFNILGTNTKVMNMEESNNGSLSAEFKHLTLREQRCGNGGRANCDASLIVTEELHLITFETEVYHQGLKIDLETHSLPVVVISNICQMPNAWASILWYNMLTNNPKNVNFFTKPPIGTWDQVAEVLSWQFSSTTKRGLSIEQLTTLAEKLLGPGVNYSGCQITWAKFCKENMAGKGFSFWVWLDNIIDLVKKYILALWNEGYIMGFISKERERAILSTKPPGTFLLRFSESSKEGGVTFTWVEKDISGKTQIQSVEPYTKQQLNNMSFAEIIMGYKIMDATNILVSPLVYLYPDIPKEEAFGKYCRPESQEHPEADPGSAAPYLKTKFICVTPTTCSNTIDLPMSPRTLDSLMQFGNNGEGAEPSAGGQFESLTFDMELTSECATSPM
Nuclear factor NF-kappa-B p105 subunit (Homo sapiens), sequence (P19838 whole entry, looked up): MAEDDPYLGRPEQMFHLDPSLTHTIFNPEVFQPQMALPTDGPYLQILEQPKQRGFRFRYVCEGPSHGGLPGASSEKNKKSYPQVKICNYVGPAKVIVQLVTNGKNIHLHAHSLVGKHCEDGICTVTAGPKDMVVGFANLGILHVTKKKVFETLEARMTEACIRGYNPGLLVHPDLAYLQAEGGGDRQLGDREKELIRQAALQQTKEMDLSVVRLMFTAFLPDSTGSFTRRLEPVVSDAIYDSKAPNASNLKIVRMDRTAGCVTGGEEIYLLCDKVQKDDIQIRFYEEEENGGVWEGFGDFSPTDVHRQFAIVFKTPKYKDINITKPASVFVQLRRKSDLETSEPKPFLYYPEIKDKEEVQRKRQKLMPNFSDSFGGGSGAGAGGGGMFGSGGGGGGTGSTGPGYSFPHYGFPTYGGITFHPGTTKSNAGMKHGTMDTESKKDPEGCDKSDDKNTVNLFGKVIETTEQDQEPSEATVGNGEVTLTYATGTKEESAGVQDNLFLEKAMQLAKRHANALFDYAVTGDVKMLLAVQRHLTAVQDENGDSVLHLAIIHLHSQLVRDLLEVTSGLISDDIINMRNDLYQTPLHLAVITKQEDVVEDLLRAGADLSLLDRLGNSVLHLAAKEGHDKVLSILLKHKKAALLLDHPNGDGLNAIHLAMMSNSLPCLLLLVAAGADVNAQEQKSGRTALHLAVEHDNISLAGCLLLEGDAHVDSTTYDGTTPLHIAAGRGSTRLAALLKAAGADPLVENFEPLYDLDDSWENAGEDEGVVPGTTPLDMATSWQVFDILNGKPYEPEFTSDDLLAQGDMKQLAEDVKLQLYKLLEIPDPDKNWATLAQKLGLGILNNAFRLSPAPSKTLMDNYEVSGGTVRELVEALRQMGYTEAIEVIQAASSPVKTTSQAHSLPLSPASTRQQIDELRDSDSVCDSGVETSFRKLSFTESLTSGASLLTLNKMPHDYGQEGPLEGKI

Regarding `O=C(O)CCCCC(=O)O`, the outcome was “inactive” in [1]; “inactive” with MYC, MYC (gene 4609); “inactive” in [2]; “inactive” in assay [3]; “inactive” in assay [4]; “inactive” in [5]. The result in assay [6], in assay [7], in assay [8], in assay [9], in assay [10] and in assay [11] was inactive. Besides, the outcome in assay [12] was “inactive”; in assay [13], “inactive”; in [14] it was “inactive”; in [15], “inactive”; in assay [16], “inactive”; with TIMP1, TIMP1 (gene 7076), “inactive”. Further, the outcome in [17] and in assay [18] was inactive.
On to `CCCCC(CC)COC(=O)CC(C(=O)OCC(CC)CCCC)S(=O)(=O)O` (centres undefined), for which the compound was classed as inactive in assay [1], in assay [2], in assay [4], in assay [8], in [9] and in assay [10]. For the same compound, the outcome in [12] is “inactive”; in the assay with TIMP1, TIMP1 (gene 7076), “inactive”; in assay [18] it was “inactive”. Besides, the AC50 is 85 µM (active) in the assay with MYC, MYC (gene 4609); 89 µM (active) in [3]; 80.9 µM (active) in assay [5]; 80.9 µM (active) in [6]; 50 µM (active) in assay [7]; 86.7 µM (active) in assay [11]. Also, the AC50 was 85.5 µM (active) in assay [13]; 80.2 µM (active) in assay [14]; 50 µM (active) in assay [15]; 77.6 µM (active) in assay [16]; 93.5 µM (active) in assay [17].
For the compound `CC(=O)Oc1ccccc1C(=O)O`, the outcome in [1] is “inactive”; with MYC, MYC (gene 4609), “inactive”; in [2], “inactive”; in assay [3] it was “inactive”; in assay [4] it was “inactive”; in [5], “inactive”. Also, the compound was called inactive in [6], in assay [7], in assay [8], in [9], in assay [10] and in assay [11]. The outcome was “inactive” in [12]; “inactive” in [13]; “inactive” in [14]; “inactive” in assay [15]; “inactive” in assay [16]; “inactive” in the assay with TIMP1, TIMP1 (gene 7076). The outcome in assay [17] was inactive.
On to `CN[C@H]1CC[C@@H](c2ccc(Cl)c(Cl)c2)c2ccc(S(N)(=O)=O)cc21`, for which the concentration at half-maximal activity (AC50) in assay [1] was 66.4 µM (active); in assay [2] it was 84.1 µM (active); in [4], 81.4 µM (active); in assay [5] it was 84.5 µM (active); in assay [7], 22.4 µM (active); in assay [8] it was 83 µM (active). Besides, the half-maximal activity concentration (AC50) in assay [10] is 81.5 µM (active); in [12] it was 50 µM (active); in [14], 87.6 µM (active). Besides, the outcome is “inactive” with MYC, MYC (gene 4609); “inactive” in assay [3]; “inactive” in assay [6]; “inactive” in assay [9]; “inactive” in assay [11]; “inactive” in assay [13]. In addition, the outcome is “inactive” in assay [15]; “inactive” in assay [16]; “inactive” with TIMP1, TIMP1 (gene 7076); “inactive” in assay [17]; “inactive” in assay [18].
